From PubChem BioAssay AID717 (Columbia University Molecular Screening Center, 2007)
The campaign covered roughly 91,000 compounds. About 40 (0.04%) were called active. No stated cut-off is given here; in the data, active means activation above about 37%; inactive means the rest. Only a sample is shown.

The compounds below were run against Bifunctional epoxide hydrolase 2 (Homo sapiens) (UniProt P34913) (assay: sEH enzyme activity enhancers – biochemical, human sEH, primary screen (AID 717)). Details: purified human sEH enzymatic activity, activator screen; at 2 µM; hits give high values.
Chain of Bifunctional epoxide hydrolase 2 (Homo sapiens) (P34913 whole entry, looked up): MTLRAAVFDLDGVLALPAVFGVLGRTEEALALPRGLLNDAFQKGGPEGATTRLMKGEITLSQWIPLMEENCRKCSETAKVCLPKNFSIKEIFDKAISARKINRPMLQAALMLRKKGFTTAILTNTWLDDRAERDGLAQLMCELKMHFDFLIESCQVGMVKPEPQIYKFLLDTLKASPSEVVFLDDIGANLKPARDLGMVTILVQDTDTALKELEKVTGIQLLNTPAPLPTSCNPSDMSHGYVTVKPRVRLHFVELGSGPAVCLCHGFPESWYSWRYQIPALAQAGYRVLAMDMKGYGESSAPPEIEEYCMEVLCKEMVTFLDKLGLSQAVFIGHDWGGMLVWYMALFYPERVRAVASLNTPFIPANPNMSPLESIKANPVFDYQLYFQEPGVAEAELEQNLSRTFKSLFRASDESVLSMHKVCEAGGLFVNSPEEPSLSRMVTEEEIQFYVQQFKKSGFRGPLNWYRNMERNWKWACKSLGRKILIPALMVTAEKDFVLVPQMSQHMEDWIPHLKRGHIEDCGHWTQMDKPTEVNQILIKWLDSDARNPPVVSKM

activation, inactive:
COc1ccc(C)cc1NC(=O)CCC(=O)Nc1nnc(C(F)(F)F)s1 -15.1%, Cc1nnsc1S(=O)(=O)Cc1ccccc1Cl -3.8%, CCCCNC(=O)c1onc(CSc2cccc(OC)c2)c1C(=O)O 11.8%, CS(=O)(=O)N1CCN(c2ccc(C(=O)NC3C4CC5CC(C4)CC3C5)cc2[N+](=O)[O-])CC1 (stereo unspecified) 8.8%, C(=N/N1CCN(c2ccccc2)CC1)/c1cccs1 4.8%, COCCCNC(NC(=O)c1ccc(C)cc1)C(Cl)(Cl)Cl (stereo unspecified) 18.3%, CCOC(=O)C1=C(CN2CCc3ccccc32)NC(=O)NC1c1cc(C)ccc1C (stereo unspecified) 7.8%, Nc1ccc(-c2sc(N)nc2-c2ccccc2)cc1 10.7%, COCC(C)NC(=O)c1ccc(-n2nc(C(F)(F)F)cc2-c2cccs2)cc1 (stereo unspecified) 3.4%, CC(=O)c1cn(CCCCCCCCCCn2cc(C(C)=O)c(=O)[nH]c2=O)c(=O)[nH]c1=O 3.2%, Cc1csc(=NC(=O)c2ccccc2)n1CCO 7.3%, CCc1ccc(C(=O)CSc2nnc(C)c(=O)[nH]2)cc1 -0.4%, CCCn1nnnc1NC(=O)COc1ccc(Cl)cc1C 36.8%, COc1ccccc1CNC(=O)c1ccc(SC)cc1OC 1%, Cc1nn(C)cc1/C=C1\CCC/C(=C\c2cn(C)nc2C)C1=O 11.7%, CCN(CC)c1nc(-c2ccccc2)cc(C(F)(F)F)c1C#N 30.7%, Nc1c(-c2cccc(Cl)c2)cnn1-c1cccc([N+](=O)[O-])c1 0.1%, O=c1c2ccccc2c(-c2ccc(Br)cc2)nn1Cc1ccccc1 -4.3%, O=C(COC(=O)c1ccccc1NC(=O)c1ccco1)Nc1ccc2c(c1)OC(F)(F)O2 -28.9%, CCCCNCc1ccc(SC)cc1 -8.5%, NC(=O)N1CCCC1C(=O)Nc1ccc(Cl)c(Cl)c1 (stereo unspecified) -4.5%, CCCCNC(=O)CSc1nc2ccc(NC(=O)CSc3nnc(COc4ccccc4C)n3C)cc2s1 -88.3%, Cc1cc(C(=O)OCC(=O)Nc2ccc(F)c(F)c2)c(C)o1 -9.4%, COc1ccc(CCNC(=S)NC(=O)/C=C/c2ccc(C)cc2)cc1OC 3.7%, CC1=NN(Cc2ccccc2)C(=O)/C1=C/c1ccc(N(C)C)cc1 4.2%, CCn1cc(C(=O)N/N=C(/C)c2ccc(F)cc2)c(=O)c2cc(F)c(N3CCCC3)cc21 11.6%, COc1ccc(NS(=O)(=O)c2ccc(NC(=S)NC(=O)CC(C)C)cc2)cc1 1.9%, O=C(NCCCN1CCOCC1)c1cc2c(s1)CCC2 -5.4%, O=C(CN1C(=O)NC(Cc2ccccc2)(Cc2ccccc2)C1=O)NCC1CCCCC1 11.9%, O=C(OCN1C(=O)c2ccccc2C1=O)/C(=C\c1ccco1)NC(=O)c1ccccc1 -78.7%, COC(=O)CNC(=O)c1ccccc1[N+](=O)[O-] 18.9%, CCOc1ccc(C(CCc2ccccc2)NC(=O)c2ccc(OC)c(OC)c2)cc1OCC (stereo unspecified) 23.3%, CC(CNc1ccc([N+](=O)[O-])cc1)NC(=O)c1ccccc1Br (stereo unspecified) 5%, C=CCn1c(-c2ccc(Cl)cc2)ccc(C#N)c1=O 2.9%, COc1ccc2c(c1)SC(C)CC2=O (stereo unspecified) 13.9%, CC1(C)CC(=O)C(C=NCCN2CCN(C(=S)Nc3cccc(Cl)c3)CC2)=C(O)C1 -11.3%, Cc1ccc(-c2csc(N(Cc3ccco3)C(=O)c3cccs3)n2)cc1 11.6%, CCOC(=O)NNC(=O)c1ccc(Cl)cc1 0.5%, CC(Oc1ccc(Cl)cc1Cl)C(=O)/C=C/N(C)C (stereo unspecified) -10%, COc1ccc(/C=N/Nc2nc3ccccc3c(=O)[nH]2)cc1 10%, O=[N+]([O-])c1ccc(NCCCN2CCOCC2)c(Cl)c1 -17.1%, Clc1ccc(-n2nnnc2CN2CCCCC2)cc1Cl -4%, C=CCOC(=O)C1=C(C)NC(C)=C(C(=O)OCC=C)C1c1cccs1 8.4%, COc1ccc(-c2cc(C(=O)n3cnc4ccccc43)c3ccccc3n2)cc1 11.7%, COc1cc(C(=O)N2CCN(C/C=C/c3ccccc3)CC2)cc(OC)c1C 11.7%, CCCCNC(=S)NNC(=O)c1cc(C)on1 -1.6%, CN(CC#CCC(c1ccccc1)c1ccccc1)C(C)(C)C -4.2%, CC(C)(C)c1cc2cccnc2n1Cc1ccccc1 -9.8%, COc1cc(C2C(C(=O)OCCC#N)=C(C)NC3=C2S(=O)(=O)c2ccccc23)cc(OC)c1OC (stereo unspecified) -9%, c1ccc(CSc2ncnc3c2sc2nc(N4CCOCC4)c4c(c23)CCCC4)cc1 -8.4%, c1cnc(Nc2nc(-c3ccc4ccccc4c3)cs2)nc1 9.6%, c1ccc2c(CSCc3nc4ccccc4[nH]3)cccc2c1 -10.8%, CCOC(=O)c1c(NC(=O)c2ccc(N3CCOCC3)c([N+](=O)[O-])c2)sc(C)c1C -11.3%, O=C(CN1CCN(S(=O)(=O)c2ccc(Cl)s2)CC1)NCc1ccc(Cl)cc1 0.3%, COc1ccc(C(=S)Nc2ccccc2)cc1 -3.8%, Cc1nn(-c2ccccc2)c(Cl)c1C(=O)Nc1ccccc1 2%, O=C(CNC(=O)c1cc2c(s1)CCC2)Nc1ccccc1Br -12.2%, CCNC(=S)N1CCN(C(=O)c2ccco2)CC1 1%, COc1cc(/C=N/O)cc(Br)c1OS(=O)(=O)c1ccc(C)cc1 12.9%, CCOC(=O)COc1cc(OCC(=O)OCC)c2c(=O)cc(-c3ccccc3)oc2c1 15.3%, Cc1ccc(C(=O)NNC(=O)OC(C)(C)C)c(Cl)c1 2%, Cc1ccc(NC(=S)N/N=C2/CCCc3c(C)cc(C)cc32)cc1 9.9%, O=C(CCC(=O)OCc1cccc(C(=O)Oc2ccccc2)c1)Nc1cccc2ccccc12 -9.6%, O=C(CSCc1c(Cl)cccc1Cl)NN1C(=O)c2ccccc2C1=O -21.2%, Cc1ccc(N2C(=O)C(Cc3ccccc3)NC2=S)cc1 (stereo unspecified) -3.9%, COc1ccc(NC(=O)CSc2nc(N)c(-c3ccccc3)c(=O)[nH]2)cc1 -3.7%, Cc1nn(C)c(Oc2ccccc2)c1[N+](=O)[O-] -3%, O=C(CSc1ccc(/C=N/NC(=O)c2cccc(F)c2)o1)Nc1ccccc1 -79%, CCOc1c2ccc(C(=O)NCc3ccc(OC(F)(F)F)cc3)cc2nn1C -0.5%, CC1=NN(C(=O)c2ccccc2Br)C(O)(c2cccnc2)C1 (stereo unspecified) -13.7%, Cc1nn(-c2ccccn2)c2c1C(c1ccncc1)C1=C(CC(C)(C)CC1=O)N2 (stereo unspecified) 3.8%, Cc1ccc(Oc2ccc3c(c2)C(=O)N(c2cccc4cccnc24)C3=O)cc1 -10.3%, Cc1cc(C)c2c(-n3cccc3)c(C(=O)NNS(=O)(=O)c3ccc(F)cc3)sc2n1 11.1%, Cc1nn(C)cc1C(=O)NNC(=S)Nc1ccc(Cl)cc1 -12.9%, O=C(NC1=NCCS1)[C@H](Cc1ccccc1)N1C(=O)c2ccccc2C1=O -7.6%, CCCCNC(=O)CCn1c(=S)[nH]c2cc3c(cc2c1=O)OCO3 -13.6%, O=C(c1cccc(F)c1)N1CCN(c2ccc([N+](=O)[O-])c(N3CCCCC3)c2)CC1 -8.2%, COc1ccc(N(CC(=O)N/N=C/c2cccc3c2OCCO3)S(=O)(=O)c2ccc(NC(C)=O)cc2)cc1 5.2%, COc1ccccc1-c1n[nH]c2c1[C@H](C)CC[C@H]2C(C)C 15.1%, COc1cccc2c1OCC(C(=O)NCc1ccc(Cl)cc1Cl)=C2 -78.6%, COc1ccc([N+](=O)[O-])cc1NC(=O)CCc1ccccc1 -7.7%, CCn1c2ccccc2c2cc(NC(=O)C/C(C)=N/NC(=O)c3ccccc3N)ccc21 -2.8%, COc1ccccc1CSc1nc2ccccc2[nH]1 2.2%, O=C(CNC(=O)c1ccccc1)NCC(=O)OCc1ccc(Cl)cc1 5.3%, c1ccc(-n2nnnc2NC2CCCCCC2)cc1 12.5%, COc1ccc(C(=O)NC(=S)Nc2ccccc2N2CCN(S(C)(=O)=O)CC2)cc1OC -12%, Cc1nnc(NC(=O)CSc2nc(C3CCCCC3)nc3ccccc23)s1 1.6%, Cc1c(C(=O)OC(C)C)sc(NC(=O)c2cccnc2)c1C#N -4.7%, Cc1ccc(NC(=S)Nc2ncccc2C)c(C)c1 -5.2%, CCOC(=O)C1CN(S(=O)(=O)c2ccc(F)cc2)C1 6.7%, CCCC(=O)NC(Nc1ccccc1OC)C(Cl)(Cl)Cl (stereo unspecified) -3.9%, CC(C)C(=O)OCC(=O)Nc1ccc2c(c1)CCC2 -1.7%, Cc1ccc(S(=O)(=O)N(CC(=O)N/N=C/c2ccc(F)cc2)c2cccc3cccnc23)cc1 6.1%, N#Cc1c(C(F)(F)F)cc(-c2ccccc2)nc1SCC(=O)N1CCOCC1 0.7%, N#C/C(=C1/CCCN1)c1ccccn1 -2.3%, Cc1cc(C)cc(OCC(=O)NNC(=O)c2cc3ccccc3oc2=O)c1 2%
